The record followed here is PMC7819943, “Rice protein-binding microarrays: a tool to detect cis-acting elements near promoter regions in rice”.

Whole data set: some 68,000 sequences, median “fluorescence intensity (a.u.)” near 9,100, cut for the highest 2% near 16,000. This excerpt belongs to a sample that is enriched for the highest values.

For the test, the target named is OsWRKY34 (Oryza sativa, UniProt Q0JBA9 1-250). Put plainly: protein-binding microarray (RPBM); PBS, 2% BSA, 51.3 ng/ul salmon testes DNA, 50 uM zinc acetate, 200 nM TF, 25 C, 1 h; high values mean tight binding. The conditions noted are these: protein: recombinant; tags: N-terminal polyhistidine and DsRed monomer fusion (pET32a); label: CyDye5-dUTP incorporated in the synthesized complementary strand; 3' TTTTT single-stranded linker to array surface; dsDNA, one strand shown. In short, it runs like this: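 Transcription factors were each fused at the N-terminus to a polyhistidine tag plus DsRed and expressed in E. coli BL21-CodonPlus before Ni–NTA purification. Binding to a double-stranded custom Agilent array was carried out with 200 nM protein at 25 °C for 1 h in PBS, 2% BSA, salmon testes DNA and 50 µM zinc acetate. The binding signal is per-feature fluorescence intensity, in arbitrary units, on an Axon 4000B scanner.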
OsWRKY34, sequence (Q0JBA9 entry or part of it): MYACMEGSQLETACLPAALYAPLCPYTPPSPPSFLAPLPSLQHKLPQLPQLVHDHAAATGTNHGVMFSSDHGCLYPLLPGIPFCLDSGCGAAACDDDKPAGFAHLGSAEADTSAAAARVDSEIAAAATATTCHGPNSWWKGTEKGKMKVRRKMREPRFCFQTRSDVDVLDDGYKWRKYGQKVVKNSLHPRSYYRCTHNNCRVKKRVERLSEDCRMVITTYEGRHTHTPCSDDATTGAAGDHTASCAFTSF
On to “AAACAGAGGTTTTTCTCCTGTACATGTGTCCCATGCCAACCGGAGTCACCTAGTGCAG”, for which the binding signal was 9880 fluorescence intensity (a.u.). Next, “CCACCACGGACTCCGCCGCCGCTCCCGCCACCGCCACATCCGGAGTCACCTAGTGCAG”: 10600 fluorescence intensity (a.u.). As for “AATGGGTGTTTTTTTAGTTGTTGTGTGTGTTTGGACGATTCGGAGTCACCTAGTGCAG”, the figure is 10400 fluorescence intensity (a.u.); as for “GGGTGAGTGTGTGTTGTGCGTTGTGAGTGTGTATGTGTTTCGGAGTCACCTAGTGCAG”, 17200 fluorescence intensity (a.u.); as for “ATCCACTTATATATACACACATTTGTAATTTGTATCTATACGGAGTCACCTAGTGCAG”, 8270 fluorescence intensity (a.u.). For the sequence “TTTGGGCCGGGTTTTTGGTTTCTTCCTTTTTTTTTCTGGGCGGAGTCACCTAGTGCAG”, the binding signal is 12600 fluorescence intensity (a.u.).

Take “CTAAAATTTCCTTATGTTTTCTTCTTCTTCTAGTTATGTGCGGAGTCACCTAGTGCAG”: the binding signal is 8800 fluorescence intensity (a.u.).

Take “CCCTCGTCTTCTTCTCCACGCGACGCCGGTCAAAGTTTGACGGAGTCACCTAGTGCAG”: the binding signal was 10700 fluorescence intensity (a.u.). For “CGCCGGTTGCTTCCATATACTCTGCTCCTTTTTTTTCTATCGGAGTCACCTAGTGCAG”, the binding signal was 9240 fluorescence intensity (a.u.). Turning to “TTTCTCACATGTTTGACCATTCGTCTTATTCAAAAATTTTCGGAGTCACCTAGTGCAG”, the binding signal is 12800 fluorescence intensity (a.u.). As for “CGTTGATTTGGTTTGGGTTAGTTATGGGTTTGATTTTTTTCGGAGTCACCTAGTGCAG”, the figure is 20600 fluorescence intensity (a.u.); as for “GATCTCCATCTCCATCTCTCTCTCTCTCTCGAGCAGAGCACGGAGTCACCTAGTGCAG”, 8360 fluorescence intensity (a.u.); as for “CTCCCTCCGTTTCGAAATGTTTGACGCCGTTGACTTTTTACGGAGTCACCTAGTGCAG”, 15900 fluorescence intensity (a.u.).

“AGCTGAGGGGCGGCGGCGGCTGGCAAGGGGCGGCGGCGGCCGGAGTCACCTAGTGCAG”: the binding signal was 10900 fluorescence intensity (a.u.).

In the case of “CTCGGCCAAAAAGAGATATCCCTTTCGCGCTCATCTTATCCGGAGTCACCTAGTGCAG”, the binding signal was 9980 fluorescence intensity (a.u.). Next, “TACTCCCTTCTTCCTTAGATGTTTGACACCGTTGACTTTTCGGAGTCACCTAGTGCAG”: 16900 fluorescence intensity (a.u.); “ATACTAGGCTGTATCTCTCTCGCTCTCTTGTTGTTCCCTCCGGAGTCACCTAGTGCAG”: 18200 fluorescence intensity (a.u.); “CGGTCAAACATGTGCTAAAAAGTCAACGGTGTCAAATATTCGGAGTCACCTAGTGCAG”: 11400 fluorescence intensity (a.u.). Consider “ATACTTCATCCGTTTCTAAATATTTGATGCCGTTGACTTTCGGAGTCACCTAGTGCAG”, for which the binding signal was 17600 fluorescence intensity (a.u.). Next, “TGTCAGGTCAAATCGGGGAGGCGGGGTGCGTACCAACGGTCGGAGTCACCTAGTGCAG”: 11900 fluorescence intensity (a.u.); “TTATGCGTGACTTGTCTTTTTAATTTTTTAATAATTTTTTCGGAGTCACCTAGTGCAG”: 9370 fluorescence intensity (a.u.); “AGGAGGCGCTACCTTCTATTCCTCACCGGCTCACCGCTATCGGAGTCACCTAGTGCAG”: 9700 fluorescence intensity (a.u.). Next, “GCGGGGTTGGAGGAGGAGGAGGTGGTGGTGGTGGTGGTGGCGGAGTCACCTAGTGCAG”: 15300 fluorescence intensity (a.u.). With “AGGTTATAAGACGTTTTGACTTTGGTTAAAGTCAAACTACCGGAGTCACCTAGTGCAG”, the binding signal was 9600 fluorescence intensity (a.u.). Consider “CGCGCCGGGTGGCGTTGGTGTTGGCGCCGGGGAGGGTCAGCGGAGTCACCTAGTGCAG”, for which the binding signal was 9140 fluorescence intensity (a.u.). As for “GCACAGTGGGAGGCCCGCGTTCTTTTTTTTTCGCCGGTTTCGGAGTCACCTAGTGCAG”, the figure is 10000 fluorescence intensity (a.u.); as for “TTACTACTGCATTATCAAGTGTATCTTGCCATGTACTTCCCGGAGTCACCTAGTGCAG”, 12100 fluorescence intensity (a.u.). Next, “GGGTATATACCGTGACCCTGATCGCCACACCGACCGGATACGGAGTCACCTAGTGCAG”: 13600 fluorescence intensity (a.u.); “ACAAACCCGACCTTGAACTCGAAACAGGCGCACATCCCACCGGAGTCACCTAGTGCAG”: 8560 fluorescence intensity (a.u.). Next, “CGAACCAAGACAAGAAAATAGAACCATCCTATCTATCAGGCGGAGTCACCTAGTGCAG”: 11500 fluorescence intensity (a.u.).

In the case of “TACCTGTTTGTTTTTAAGTTCAGATATTATATTACGTAACCGGAGTCACCTAGTGCAG”, the binding signal is 8930 fluorescence intensity (a.u.). Next, “ACTCGTTGACCAAAGGGAGTGGAGTTTGAAAGGGTGGGAGCGGAGTCACCTAGTGCAG”: 14600 fluorescence intensity (a.u.); “GGCCGGGCGAGGCGCTGGGAGGTGGCGGCTAGCGGCGGGGCGGAGTCACCTAGTGCAG”: 8500 fluorescence intensity (a.u.); “CTATCGTCATCCTCGCGATCGCCGCATTCATCCATCCACTCGGAGTCACCTAGTGCAG”: 12800 fluorescence intensity (a.u.).

With “AGGAAAACACTTAGATGGGCCGGATTACTTATCGAAATTTCGGAGTCACCTAGTGCAG”, the binding signal was 8360 fluorescence intensity (a.u.). Regarding “ACGCTGCCGTCTCATTTCGCTTTCGTAGAACTTGCTCCAGCGGAGTCACCTAGTGCAG”, the binding signal is 8500 fluorescence intensity (a.u.). Next, “GTTTTTCCTCTCTGCTTGTAACGCGTGATGTAAAATTTTCCGGAGTCACCTAGTGCAG”: 11000 fluorescence intensity (a.u.). As to “CGGCGGAGGAGGAGGAGGAGGGGTGGGGAAGAAGAGGGGACGGAGTCACCTAGTGCAG”, the binding signal was 22800 fluorescence intensity (a.u.).

Take “CCGTTGACATTTTATCTAACGTTTGACCATTCGTCTTATTCGGAGTCACCTAGTGCAG”: the binding signal was 15900 fluorescence intensity (a.u.). Next, “ATAACTCGGGTCGGACTCGGACCTCAGGCCCACGTATTCCCGGAGTCACCTAGTGCAG”: 8400 fluorescence intensity (a.u.). With “AGAGGTGGAGGAGAGGAGGGGAGGGGAGGGGAGGTGAGGGCGGAGTCACCTAGTGCAG”, the binding signal was 18700 fluorescence intensity (a.u.). Next, “TGACGTTTGACCAAAGTTTTCTTCAATTTTTCAGAAATGGCGGAGTCACCTAGTGCAG”: 9900 fluorescence intensity (a.u.); “CGCCTCTTTTCGTTTCGTTTCGCCGCCCGCTTCCGCCGCGCGGAGTCACCTAGTGCAG”: 23300 fluorescence intensity (a.u.); “TTTTTTCTGTTTTTTTCTTTCCGTATCTTTTTCAGTTTTTCGGAGTCACCTAGTGCAG”: 14200 fluorescence intensity (a.u.).

In the case of “CTCCTGACTCCTCCTCGGTTCCTCTTCCTCTCGAGCCCTTCGGAGTCACCTAGTGCAG”, the binding signal is 9950 fluorescence intensity (a.u.).
